An excerpt weighted towards active compounds, which were near 10% of everything screened.
G9a block: qHTS Assay for Inhibitors of Histone Lysine Methyltransferase G9a. Histone-lysine N-methyltransferase EHMT2 (Homo sapiens), Q96KQ7. G9a H3K9 monomethylation, AlphaScreen, 2 h. Potency, µM (doses to about 102 µM), most hits filed as inhibitors. actives 8.8% (n = 350,000). AID 504332, 2011; further: nearly all actives have a fitted effect of over 75% in size
Target sequence (Q96KQ7 913-1193 limits assumed): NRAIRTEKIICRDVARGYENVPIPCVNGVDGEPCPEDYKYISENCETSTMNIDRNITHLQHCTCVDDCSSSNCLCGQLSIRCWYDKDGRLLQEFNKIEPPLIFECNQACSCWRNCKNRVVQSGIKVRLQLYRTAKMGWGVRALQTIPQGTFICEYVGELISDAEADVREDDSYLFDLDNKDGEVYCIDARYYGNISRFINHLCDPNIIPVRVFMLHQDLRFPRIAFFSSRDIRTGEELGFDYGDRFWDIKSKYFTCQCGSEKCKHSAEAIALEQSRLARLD
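Chemiluminescent proximity detection of H3K9 monomethylation, read after 10 min bead incubation in the dark. Reaction: 20 nM G9a, 500 nM biotin-H3K9 peptide, 20 uM SAM cofactor, 2 h, room temperature, following 15 min enzyme-compound preincubation.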
HP1b chromo inh: HTS for Inhibitors of HP1-beta Chromodomain Interactions with Methylated Histone Tails | Chromobox protein homolog 1 (Homo sapiens), P83916 | AlphaScreen HP1-beta / biotin-H3K9me3 peptide binding | Potency, µM (doses to about 114 µM), most hits filed as inhibitors | actives 0.56% (n = 390,000); further: nearly all actives have a fitted effect of over 70% in size
Target sequence (P83916 whole entry, looked up): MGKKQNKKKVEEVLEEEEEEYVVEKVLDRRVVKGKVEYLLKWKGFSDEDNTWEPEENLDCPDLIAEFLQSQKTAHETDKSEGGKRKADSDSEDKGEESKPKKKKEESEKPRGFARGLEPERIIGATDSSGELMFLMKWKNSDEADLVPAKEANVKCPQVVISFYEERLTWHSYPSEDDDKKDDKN
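AlphaScreen: HP1-beta (50 nM) preformed 30 min with biotin-H3(1-18)K9me3 peptide (50 nM) in PBS pH 7.4, 0.01% Tween-20. Compound added for 30 min at RT, then streptavidin donor/nickel chelate acceptor beads (10 ug/mL) for 30 min.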
CtBP-E1A blk: qHTS Assay for Inhibitors of the CtBP/E1A Interaction; CtBP / adenovirus E1A interaction (AlphaScreen); AlphaScreen GST-E1A/His-CtBP binding, 1536-well; stronger effect = lower value; activity change, % (no concentration beside the values); actives 0.49% (n = 340,000); in the data active means activity change below about -65%; inconclusive means mostly about -30% to -63%
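Homogeneous bead-based format: GST-tagged E1A captured on glutathione donor beads, His-tagged CtBP on nickel acceptor beads; compounds precede bead addition by 2 h at 37 °C.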
Six1-Eya2 blk: qHTS Assay for Inhibitors of the Six1/Eya2 Interaction. AlphaScreen GST-Six1/His-Eya2 binding, biochemical; stronger effect = lower value. AID 651725, 2012. actives 0.56% (n = 360,000). activity change, % (test concentration not listed). Homeobox protein SIX1 (Homo sapiens) + Protein phosphatase EYA2 (Homo sapiens), …; in the data active means activity change below about -65%; inconclusive means mostly about -30% to -63%
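Six1/Eya2 binding was read as AlphaScreen signal after compounds were pinned into GST-Six1 plus His-tagged Eya2 (5X stock 250/500 nM) in pH 8.0 Tris/NaCl/TCEP buffer, beads added, then incubated 1 h, 37 C, dark.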
JMJD2A Tudor: qHTS Assay for Inhibitors of JMJD2A-Tudor Domain. AlphaScreen JMJD2A-Tudor / H3K4me3 peptide binding. Potency, µM (highest dose often 114 µM), actives largely listed as inhibitors. actives 4.4% (n = 390,000). AID 504339, 2011; further: nearly all actives have a fitted effect of over 50% in size
BAZ2B block: qHTS Assay for Inhibitors of BAZ2B. Bromodomain adjacent to zinc finger domain protein 2B (Homo sapiens), Q9UIF8. Potency, µM (doses to about 114 µM), actives largely listed as inhibitors. actives 4.4% (n = 360,000). AlphaScreen BAZ2B-H3K14Ac peptide displacement. AID 504333, 2011; further: nearly all actives have a fitted effect of over 60% in size
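In this displacement format the biotinylated H3(5-23) peptide acetylated at Lys14 serves as ligand at 50 nM, with BAZ2B at 50 nM in PBS pH 7.4 containing 0.01% Tween-20. Donor and acceptor beads are 10 ug/mL final.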
Large screens that a line does not name were inactive. Unless noted, the call rests on the fitted dose curve; in most records, active means well fitted inhibition curve with a large enough effect; inconclusive means small, poorly fitted or top-dose-only effect; inactive means no such curve, though single readings can be large or run the other way.

COC(=O)/C=C1/N/C(=N\c2nc(C)cc(C)n2)N(c2cccc(C)c2)C1=O	JMJD2A Tudor 22µM
O=C(OCC#CCSc1nnc(-c2cccc3ccccc23)o1)c1csc2ccccc12	none (no result: G9a block, HP1b chromo inh, CtBP-E1A blk, Six1-Eya2 blk, BAZ2B block)
COc1ccc(NC(=S)NNC(=O)c2cccs2)cc1	G9a block 40µM
COc1ccc(C)cc1Nc1n[n+](-c2ccccc2)c(-c2ccc(SC)cc2)s1	G9a block 45µM, JMJD2A Tudor inconclusive, BAZ2B block 56µM
CN(Cc1ccon1)C(=O)CC1C(=O)NCCN1Cc1cccc(Oc2ccccc2)c1 (stereo not given)	G9a block inconclusive, BAZ2B block inconclusive
CCC(C)NCCCOc1ccc([N+](=O)[O-])cc1 (stereo not given)	G9a block inconclusive, JMJD2A Tudor 79µM, BAZ2B block inconclusive
CCC(=O)Nc1nnc(Sc2ccc(N(C)C)cc2)s1	G9a block inconclusive
COc1ccccc1N1CCN(S(=O)(=O)c2ccc(-n3cnnn3)c(C)c2)CC1	G9a block inconclusive
Cc1ccc(CN2CCN(/N=C/c3cccnc3)CC2)cc1	none
O=C(O)C1Nc2c(Cl)cc(Cl)cc2C2C=CCC12 (stereo not given)	HP1b chromo inh 28µM, Six1-Eya2 blk inconclusive, JMJD2A Tudor 22µM, BAZ2B block 25µM (no result: G9a block)
O=C(Nc1ccc(N2CCOCC2)cc1)C1CCCN(S(=O)(=O)c2ccccc2)C1 (stereo not given)	none
O=C(c1cc([N+](=O)[O-])ccc1Cl)N1CCN(Cc2ccccc2)CC1	G9a block 71µM
CCOC(=O)CN1C(=O)N[C@@H](CCc2ccccc2)[C@@H](C(=O)OC)[C@H]1C	none (no result: G9a block, BAZ2B block)
CCOc1ccc(N2C(=O)CC(N3CCC(O)(c4ccc(Br)cc4)CC3)C2=O)cc1 (stereo not given)	G9a block 44.7µM
Nc1c(C(=O)NC2CCCC2)c2nc3ccccc3nc2n1N	G9a block 50.1µM
CC(C)CC[n+]1ccccc1/C=C/c1ccc(N(C)C)cc1	G9a block 32µM
Cc1cc(C(=O)Nc2sc3c(c2C#N)CCC(C(C)(C)C)C3)no1 (stereo not given)	G9a block inconclusive, BAZ2B block inconclusive
C=CCNCC(O)COc1ccc(C(C)=O)cc1OC (stereo not given)	HP1b chromo inh 71µM, JMJD2A Tudor 2µM, BAZ2B block 50µM (no result: G9a block)
Cc1cccc(C(=O)Nc2nnc(SCc3cc(=O)n4cccc(C)c4n3)s2)c1	none (no result: CtBP-E1A blk, Six1-Eya2 blk)
c1coc(CNc2nc(-c3ccncc3)cs2)c1	JMJD2A Tudor inconclusive
Cc1ccc(N(CCC#N)C(=O)COC(=O)C2CCN(S(=O)(=O)c3ccc4c(c3)OCCO4)CC2)cc1	G9a block 32µM
CSc1nnc(CNC(=O)c2ccccc2)n1-c1cccc(C)c1	none
COc1ccccc1OCC(=O)NCCCN1CCOCC1	none
Cc1ccc(-n2c(C)cc(C=C(C#N)C#N)c2C)cc1	none
Cc1cccc(C)c1NC(=O)CCCCCC1NC(=O)NC1C (stereo not given)	G9a block 13µM, BAZ2B block 8.9µM
Cc1c(Br)c(O)c(Br)c(O)c1/C=N/n1c(-c2ccccc2)n[nH]c1=S	G9a block 0.794µM, HP1b chromo inh inconclusive, CtBP-E1A blk inconclusive, JMJD2A Tudor 25.1µM
C=CC[C@H]1Cc2c(cccc2[N+](=O)[O-])[C@H](CC=C)N1	CtBP-E1A blk inconclusive, BAZ2B block 39.8µM
COc1ccc(N2CCN(CCS(=O)(=O)c3cc(Cl)ccc3Cl)CC2)cc1	Six1-Eya2 blk inconclusive, JMJD2A Tudor inconclusive, BAZ2B block 44.7µM
CC(=O)c1ccc(NC(=O)CSc2nnc(-c3ccncc3)n2-c2ccccc2)cc1	none (no result: CtBP-E1A blk, Six1-Eya2 blk)
C/C=C/c1ccc(OCCCCn2cncn2)c(OC)c1	G9a block inconclusive, JMJD2A Tudor 7.1µM, BAZ2B block 32µM
CCN1CCCC1CN(Cc1cc2cc(C)cc(C)c2[nH]c1=O)C(=O)Nc1ccccc1OC (stereo not given)	G9a block 50.1µM
COc1ccc(S(=O)(=O)c2cn(C)c3ccc(C)cc3c2=O)cc1	none (no result: CtBP-E1A blk, Six1-Eya2 blk)
CN(C)Cc1ccccc1-c1cc(NCc2ccccc2)ncn1	none (no result: HP1b chromo inh, CtBP-E1A blk, Six1-Eya2 blk, JMJD2A Tudor, BAZ2B block)
CCOc1ccc(C(CC(=O)O)NC(=O)C2c3ccccc3Oc3ccccc32)cc1 (stereo not given)	none (no result: CtBP-E1A blk)
CCc1nc(N)c(C#N)c(-c2ccc(OC)c(OC)c2)c1C	none
CCOc1ccc(NC(=O)c2c(NCc3cc(OC)c(OC)cc3OC)sc3c2CCCC3)cc1	G9a block 13µM, HP1b chromo inh inconclusive, JMJD2A Tudor 25µM, BAZ2B block 25µM (no result: CtBP-E1A blk, Six1-Eya2 blk)

Compound activity as filed in PubChem.
